Values without a mark were called inactive. Active and inactive are the calls of the source. Rule as the data show it, unless noted: active = inhibition above about 33%; inactive = the rest.

A short description of assay [1]: StAR promoter reporter inhibitors, counter-screen for LRH-1 inverse agonist project, cell-based, luminescence, high throughput (AID 651611; in the data active = inhibition above about 28%). The conditions noted are these: StAR promoter luciferase reporter counterscreen, at 3.6 µM, active compounds read high. For orientation: A counterscreen serves to expose hits that act by an unwanted route or on another target.
The target in assay [2] is Nuclear receptor subfamily 5 group A member 2 (Homo sapiens) (UniProt O00482). Put plainly: NR5A2 activity suppression in reporter cells – cell-based, luminescence, confirmation (AID 651613; in the data active = inhibition above about 42%;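 also: HEK293T cells co-transfected with LRH-1 and StAR promoter luciferase reporter; 0% = vehicle wells and 100% = parental cells lacking receptor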). The conditions noted are these: cell-based LRH-1 luciferase reporter, inverse agonism; at 3.6 µM; active compounds read high. (A reporter such as luciferase makes a cellular process visible.)

Assay [3] has as its target Steroidogenic factor 1 (Homo sapiens) (UniProt Q13285). Put plainly: inverse agonism at SF1 nuclear receptor – cell-based, luminescence, high throughput, counter-screen for LRH-1 inverse agonist project (AID 651614; in the data active = inhibition above about 44%;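 also: cells cotransfected with StAR promoter reporter and SF1 expression vector; 0% = vehicle on cells with receptor and 100% = vehicle on cells lacking receptor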). The conditions noted are these: cell-based SF1 luciferase reporter, at 3.6 µM, active compounds read high.
Assay [4] can be described thus: compounds suppressing VP16-driven luciferase signal – cell-based, luminescence, high throughput, counter-screen for LRH-1 inverse agonist project (AID 651615). The conditions noted are these: Gal4-VP16 luciferase reporter cells, at 3.6 µM, active compounds read high.

Chain of Steroidogenic factor 1 (Homo sapiens) (Q13285 whole entry, looked up, the tested form may be a part): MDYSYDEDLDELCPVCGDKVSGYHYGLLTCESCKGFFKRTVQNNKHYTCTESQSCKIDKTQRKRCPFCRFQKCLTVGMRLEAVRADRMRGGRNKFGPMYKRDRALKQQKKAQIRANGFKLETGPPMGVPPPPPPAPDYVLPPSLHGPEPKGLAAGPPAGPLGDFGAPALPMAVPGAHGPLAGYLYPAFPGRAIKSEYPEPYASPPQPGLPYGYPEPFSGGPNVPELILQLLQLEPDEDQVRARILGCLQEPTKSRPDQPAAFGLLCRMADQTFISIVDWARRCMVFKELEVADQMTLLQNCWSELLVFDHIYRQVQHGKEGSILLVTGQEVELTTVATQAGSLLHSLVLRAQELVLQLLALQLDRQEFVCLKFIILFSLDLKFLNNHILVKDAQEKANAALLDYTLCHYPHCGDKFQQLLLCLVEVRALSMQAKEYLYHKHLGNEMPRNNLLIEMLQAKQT
Chain of Nuclear receptor subfamily 5 group A member 2 (Homo sapiens) (O00482 whole entry, looked up): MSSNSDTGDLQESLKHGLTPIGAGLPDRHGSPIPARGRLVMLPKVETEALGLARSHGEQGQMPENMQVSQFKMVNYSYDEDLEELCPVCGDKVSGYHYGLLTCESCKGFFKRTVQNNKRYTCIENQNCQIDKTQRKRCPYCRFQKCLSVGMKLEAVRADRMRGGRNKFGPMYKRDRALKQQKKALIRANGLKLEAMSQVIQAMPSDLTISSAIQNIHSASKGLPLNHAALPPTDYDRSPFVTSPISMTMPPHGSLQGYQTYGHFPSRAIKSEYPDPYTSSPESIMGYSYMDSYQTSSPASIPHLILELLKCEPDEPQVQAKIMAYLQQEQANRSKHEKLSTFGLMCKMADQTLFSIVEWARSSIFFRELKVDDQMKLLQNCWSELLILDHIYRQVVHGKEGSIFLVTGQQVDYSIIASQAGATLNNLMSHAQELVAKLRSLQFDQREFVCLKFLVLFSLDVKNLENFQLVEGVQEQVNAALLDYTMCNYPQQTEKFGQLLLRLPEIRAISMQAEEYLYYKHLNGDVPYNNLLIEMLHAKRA

With `O=C1C(Cl)=C(N2CCOCC2)C(=O)N1c1ccc(Br)cc1`, the inhibition in assay [1] was 12.1%; in assay [2], 53.2% (active); in assay [3] it was 50.8% (active); in assay [4] it was 4.3%.
On the same counts, the results for `On1ccccc1=S` are 86.8% (active), 83.1% (active), 82.3% (active) and 87.5% (active).
In the same order, the values of `CC(=O)Nc1cc(-c2ccc(S(C)(=O)=O)cc2)cn2c(-c3ccc(F)c(Cl)c3)cnc12` are 12.9%, 61.1% (active), 51.7% (active) and 3.98%.
On the same counts, the results for `CC(=O)Oc1ccc(-c2ccc(C(=O)Nc3cccc(S(=O)(=O)N4CCOCC4)c3)cc2)cc1` are 25.5%, 35.1%, 52.1% (active) and 59.4% (active).
On to `Nc1nc(-c2ccccc2)[nH]c(=O)c1N=O`, for which the inhibition in assay [1] is 18.9%; in assay [2], 54% (active); in assay [3], 49.4% (active); in assay [4], -10.9%.
Take `CCNC(=S)N1CCN(c2nc(CC)nc3sc4c(c23)CCCC4)CC1`: the inhibition is 1.42% in assay [1], 48.3% (active) in assay [2], 37.6% in assay [3] and 5.39% in assay [4].
On the same counts, the results for `CCc1c(C)nc(SCC(=O)Nc2ccc3c(c2)OCCO3)[nH]c1=O` are 14.5%, 63.7% (active), 54.7% (active) and -6.83%.
On the same counts, the results for `CC(=O)N1c2ccc(S(=O)(=O)N3CCC(C(=O)Nc4cccc(C)n4)CC3)cc2CC1C` (configuration not stated) are 18%, 57.1% (active), 54.1% (active) and 51.9% (active).
As for `COc1cccc(C2c3cc4c(cc3OC(N3CCCC3)C2C)OCO4)c1O` (configuration not stated), the inhibition is 55% (active) in assay [1], 64% (active) in assay [2], 73.2% (active) in assay [3] and 21.9% in assay [4].
In the same order, the values of `C/C(=N\N=C(N)N)c1cc(Cl)ccc1Cl` are 26.9%, 102% (active), 30.1% and 75.8% (active).
Turning to `COc1ccc2c(c1)c[n+](C)c1c3cc(OC)c(OC)cc3ccc21`, the inhibition is 12.1% in assay [1], 58.3% (active) in assay [2], 56.5% (active) in assay [3] and 68.9% (active) in assay [4].
For `CCOc1ccc(NC(=O)CSc2nncc(=O)n2N)cc1`, the inhibition in assay [1] was 12.1%; in assay [2], 64.5% (active); in assay [3] it was 43.6% (active); in assay [4], -9.32%.
For `CC1(C)CC(=O)C=C(c2ccc3c(c2)OCO3)C1`, the inhibition is -7.31% in assay [1], 40.6% in assay [2], 42.1% in assay [3] and 2.47% in assay [4].

A word on the inhibition: it is the relative decrease from the control value, in per cent.

(Values after PubChem BioAssay.)
